From PubChem BioAssay AID1159580 (chemical genetic matrix, 2015)
The campaign covered roughly 5,500 compounds. About 2,000 (36%) were called active. Not shown: some 18% with an inconclusive outcome. No stated cut-off is given here; in the data, active means normalized growth mostly below about 0.91 (no sharp cut-off); inconclusive means no clear call, values can overlap the other calls; inactive means mostly above about 0.92. The list shows a part of the results.

Test: chemical genetic growth profiling, strain panel (AID 1159580);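 further: tested at 20 µM; growth read once vehicle control cultures reached saturation at 30 °C; 1 = growth at the plate median or of vehicle wells; lower values mean less growth of the strain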
Details: growth OD

Measured: normalized growth

O=C(O)/C=C/C=C/c1ccccc1
active: S. cerevisiae deletion strains, locus YJR066W, strain TOR1, active compounds read low 0.162 | S. cerevisiae deletion strains, locus YKL009W, strain mrt4, active compounds read low 0.784 | S. cerevisiae deletion strains, locus YKL068W, active compounds read low 0.854 | S. cerevisiae deletion strains, locus YKL085W, strain MDH1 (second series), active compounds read low 0.773 | S. cerevisiae deletion strains, locus YKL085W, strain MDH1, active compounds read low 0.773 | S. cerevisiae deletion strains, locus YKL160W, strain elf1, active compounds read low 0.831 | S. cerevisiae deletion strains, locus YKR001C, strain vps1, active compounds read low 0.792 | S. cerevisiae deletion strains, locus YKR026C, strain gcn3, active compounds read low 0.808 | S. cerevisiae deletion strains, locus YKR091W, strain srl3, active compounds read low 0.83 | S. cerevisiae deletion strains, locus YLL001W, strain dnm1, active compounds read low 0.782 | S. cerevisiae deletion strains, locus YLL026W, active compounds read low 0.831 | S. cerevisiae deletion strains, locus YLL041C, strain sdh2, active compounds read low 0.829 | S. cerevisiae deletion strains, locus YLR027C, strain aat2, active compounds read low 0.827 | S. cerevisiae deletion strains, locus YLR113W, strain HOG1, active compounds read low 0.26 | S. cerevisiae deletion strains, locus YLR221C, strain rsa3, active compounds read low 0.778 | S. cerevisiae deletion strains, locus YLR258W, strain gsy2, active compounds read low 0.817 | S. cerevisiae deletion strains, locus YLR262C, strain YPT6 (second series), active compounds read low 0.518 | S. cerevisiae deletion strains, locus YLR320W, strain mms22, active compounds read low 0.771 | S. cerevisiae deletion strains, locus YLR342W, strain FKS1, active compounds read low 0.812 | S. cerevisiae deletion strains, locus YLR357W, strain rsc2, active compounds read low 0.732 | S. cerevisiae deletion strains, locus YLR370C, strain arc18, active compounds read low 0.813 | S. cerevisiae deletion strains, locus YLR384C, strain iki3, active compounds read low 0.827 | S. cerevisiae deletion strains, locus YML120C, strain ndi1, active compounds read low 0.822 | S. cerevisiae deletion strains, locus YML124C, strain tub3, active compounds read low 0.917 | S. cerevisiae deletion strains, locus YMR058W, strain fet3, active compounds read low 0.793 | S. cerevisiae deletion strains, locus YMR078C, strain ctf18, active compounds read low 0.9 | S. cerevisiae deletion strains, locus YMR125W, strain sto1, active compounds read low 0.857 | S. cerevisiae deletion strains, locus YMR129W, active compounds read low 0.824 | S. cerevisiae deletion strains, locus YMR205C, strain PFK2, active compounds read low 0.826 | S. cerevisiae deletion strains, locus YMR231W, strain pep5, active compounds read low 0.835 | S. cerevisiae deletion strains, locus YNL071W, strain lat1, active compounds read low 0.775 | S. cerevisiae deletion strains, locus YNL183C, strain NPR1, active compounds read low 0.168 | S. cerevisiae deletion strains, locus YNL209W, strain ssb2, active compounds read low 0.863 | S. cerevisiae deletion strains, locus YNL248C, strain rpa49, active compounds read low 0.832 | S. cerevisiae deletion strains, locus YNL250W, strain rad50, active compounds read low 0.823 | S. cerevisiae deletion strains, locus YNL271C, strain bni1, active compounds read low 0.772 | S. cerevisiae deletion strains, locus YNL298W, strain CLA4, active compounds read low 0.692 | S. cerevisiae deletion strains, locus YNL322C, strain KRE1 (second series), active compounds read low 0.746 | S. cerevisiae deletion strains, locus YNR049C, strain mso1, active compounds read low 0.771 | S. cerevisiae deletion strains, locus YOL147C, strain pex11, active compounds read low 0.927 | S. cerevisiae deletion strains, locus YOR001W, strain rrp6, active compounds read low 0.794 | S. cerevisiae deletion strains, locus YOR070C, strain gyp1, active compounds read low 0.831 | S. cerevisiae deletion strains, locus YOR080W, strain dia2, active compounds read low 0.835 | S. cerevisiae deletion strains, locus YOR083W, strain WHI5, active compounds read low 0.808 | S. cerevisiae deletion strains, locus YOR106W, strain vam3, active compounds read low 0.793 | S. cerevisiae deletion strains, locus YOR144C, strain elg1, active compounds read low 0.926 | S. cerevisiae deletion strains, locus YOR231W, strain MKK1, active compounds read low 0.27 | S. cerevisiae deletion strains, locus YOR265W, strain rbl2, active compounds read low 0.836 | S. cerevisiae deletion strains, locus YOR270C, strain vph1, active compounds read low 0.687 | S. cerevisiae deletion strains, locus YOR290C, strain snf2, active compounds read low 0.737 | S. cerevisiae deletion strains, locus YPL051W, strain arl3, active compounds read low 0.83 | S. cerevisiae deletion strains, locus YPL078C, strain atp4, active compounds read low 0.771 | S. cerevisiae deletion strains, locus YPL106C, strain sse1, active compounds read low 0.821 | S. cerevisiae deletion strains, locus YPL240C, strain hsp82, active compounds read low 0.806 | S. cerevisiae deletion strains, locus YPL256C, strain CLN2, active compounds read low 0.226 | S. cerevisiae deletion strains, locus YPR119W, strain clb2, active compounds read low 0.922 | S. cerevisiae deletion strains, locus YPR141C, strain kar3, active compounds read low 0.877 | S. cerevisiae deletion strains, locus YPR163C, strain tif3, active compounds read low 0.908
inactive: S. cerevisiae deletion strains, locus YLR039C, strain RIC1, active compounds read low 0.832 | S. cerevisiae deletion strains, locus YLR058C, strain SHM2, active compounds read low 0.98 | S. cerevisiae deletion strains, locus YLR102C, strain apc9, active compounds read low 0.932 | S. cerevisiae deletion strains, locus YLR262C, strain YPT6, active compounds read low 0.886 | S. cerevisiae deletion strains, locus YLR268W, strain sec22, active compounds read low 0.887 | S. cerevisiae deletion strains, locus YLR330W, strain CHS5, active compounds read low 0.952 | S. cerevisiae deletion strains, locus YLR342W, strain FKS1 (second series), active compounds read low 0.882 | S. cerevisiae deletion strains, locus YLR371W, strain rom2, active compounds read low 0.913 | S. cerevisiae deletion strains, locus YLR418C, strain cdc73, active compounds read low 0.859 | S. cerevisiae deletion strains, locus YML016C, strain PPZ1, active compounds read low 0.994 | S. cerevisiae deletion strains, locus YML032C, strain rad52, active compounds read low 0.908 | S. cerevisiae deletion strains, locus YMR223W, strain ubp8, active compounds read low 0.934 | S. cerevisiae deletion strains, locus YMR307W, strain GAS1, active compounds read low 0.924 | S. cerevisiae deletion strains, locus YNL067W, strain RPL9B, active compounds read low 0.954 | S. cerevisiae deletion strains, locus YNL153C, strain GIM3, active compounds read low 0.952 | S. cerevisiae deletion strains, locus YNL233W, strain BNI4, active compounds read low 0.949 | S. cerevisiae deletion strains, locus YNL307C, strain MCK1, active compounds read low 0.93 | S. cerevisiae deletion strains, locus YNL322C, strain KRE1, active compounds read low 0.985 | S. cerevisiae deletion strains, locus YNR052C, strain pop2, active compounds read low 0.925 | S. cerevisiae deletion strains, locus YOL006C, strain TOP1, active compounds read low 1.11 | S. cerevisiae deletion strains, locus YOL012C, strain htz1 1.04 | S. cerevisiae deletion strains, locus YOR061W, strain CKA2, active compounds read low 0.973 | S. cerevisiae deletion strains, locus YOR069W, strain VPS5, active compounds read low 0.974 | S. cerevisiae deletion strains, locus YOR136W, strain idh2, active compounds read low 0.938 | S. cerevisiae deletion strains, locus YOR184W, strain ser1, active compounds read low 0.928 | S. cerevisiae deletion strains, locus YOR316C, strain cot1, active compounds read low 0.932 | S. cerevisiae deletion strains, locus YPL055C, strain LGE1, active compounds read low 0.965 | S. cerevisiae deletion strains, locus YPR167C, strain met16, active compounds read low 0.926 | S. cerevisiae deletion strains, strain wtn01, active compounds read low 0.926 | S. cerevisiae strains, strain wild type, active compounds read low 0.976
